# In the library only some 2.4% were active in any assay of this set; here they are far more common.
# D2 ag-1: D2 dopamine receptor (human) agonism; 340,000 tested, 0.53% active; P14416; HEK293 T-REx D2 cells, calcium flux agonist mode; activation, % at 2 µM;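 active = activation over 3 SD above normal in the single-dose calcium agonist read, cut at about 30% in these data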; also: 0% is about no effect
# Target sequence (P14416 whole entry, looked up): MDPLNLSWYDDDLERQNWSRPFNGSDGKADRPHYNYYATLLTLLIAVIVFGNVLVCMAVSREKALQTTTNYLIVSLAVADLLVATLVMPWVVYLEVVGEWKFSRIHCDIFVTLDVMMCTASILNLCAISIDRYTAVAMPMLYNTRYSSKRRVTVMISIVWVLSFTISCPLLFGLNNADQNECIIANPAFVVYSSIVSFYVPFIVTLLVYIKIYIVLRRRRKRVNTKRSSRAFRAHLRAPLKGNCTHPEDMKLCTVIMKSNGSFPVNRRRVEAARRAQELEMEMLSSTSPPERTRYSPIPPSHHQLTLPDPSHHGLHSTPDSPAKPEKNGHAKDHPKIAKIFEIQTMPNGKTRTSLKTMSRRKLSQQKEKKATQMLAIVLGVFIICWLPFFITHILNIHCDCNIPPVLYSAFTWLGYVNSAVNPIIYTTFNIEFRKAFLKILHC
#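 Agonism is scored from calcium flux in a force-coupled, inducible HEK293 cell line expressing D2, read kinetically for 180 s after compound addition against dopamine controls.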
# D2 antag: antagonists of human D2 dopamine receptor; P14416; HEK293 TREx D2 cells, calcium flux, dopamine EC80; inhibition, % at 10 µM; 340,000 tested, 2% active; AID 485344; in the data active = inhibition above about 30%; inactive = below that, where a call was filed; also: 0% is about no effect
#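 Read-out: kinetic calcium fluorescence (1 cycle/s) in inducible HEK293 T-REx D2 cells after an EC80 dopamine addition that followed 180 s compound preincubation. Loss of the dopamine response indicates antagonism.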
# D2 PAM-1: potentiates the human D2 dopamine receptor allosterically | AID 624464 | DiscoveRx D2 beta-arrestin cells, luminescence, 90 min; 100% = 57 uM dopamine signal | 360,000 tested, 0.23% active | potentiation, % (no concentration beside the values); in the data active = potentiation above about 50%; inconclusive = mostly about 30% to 49%
#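 PathHunter D2 cells, attached overnight at 37 deg C, received compound in DMSO plus dopamine at EC20 (50 nM final) for 90 min at 37 deg C. Beta-arrestin recruitment was read as luminescence after 1 h with detection reagent at ambient temperature.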
# D2 PAM-2: D2 dopamine receptor (human) potentiation | HEK293 T-REx D2, calcium flux, EC20 dopamine potentiation | potentiation, % at 10 µM | 340,000 tested, 0.34% active;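 active = potentiation over 3 SD above the plate norm, cut at about 30% in these data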; also: 0% is about no effect
#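 Potentiation of an EC20 dopamine calcium response is measured in a force-coupled, tetracycline-inducible Hek293 Trex D2 line. Compound-only kinetic reads over 180 s flag agonists before dopamine addition.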
# D2 ag-2: agonists of human D2 dopamine receptor (beta-arrestin) | P14416 | DiscoveRx PathHunter D2 beta-arrestin, luminescence, 90 min; 100% = 57 uM dopamine signal | activation, % (no concentration beside the values) | 360,000 tested, 0.084% active; in the data active = activation above about 40%; inconclusive = between about 15% and that limit
#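 DiscoveRx PathHunter D2 beta-arrestin cells (2,100/well) attached overnight, then compound-stimulated 90 min at 37 C in HBSS/10 mM HEPES/0.1% Tween-20 buffer; beta-galactosidase complementation read by luminescence after 1 h at ambient temperature. Dopamine 57 uM final (EC100) as control.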
# * = called active by the depositor; ? = inconclusive; . = no result shown.
SMILES,D2 ag-1,D2 antag,D2 PAM-1,D2 PAM-2,D2 ag-2
Cn1c(=O)c2nc(NCc3ccccc3)sc2n(C)c1=O,.,.,2.3,.,-7.8
C=CCn1c(SCC(=O)Nc2cc(C)on2)nc2sc(C)c(C)c2c1=O,.,.,0.4,.,2.3
O=C(/C=C/c1ccc(Cl)cc1)NC(=S)Nc1ccc(CN2CCOCC2)cc1,35.0*,0.2,-20.7,-22.4,1.3
Cc1ccc2c(c1)C1CN(C)CCC1N2C(=O)c1ccccc1NS(=O)(=O)c1ccc(F)cc1 (stereo unspecified),0.4,-9.7,-1.5,1.1,-1.4
O=C(CN1C(=O)NC(Cc2ccccc2)C1=O)Nc1ccc(F)c(Cl)c1 (stereo unspecified),1.2,32.7*,-2.2,3.1,4.6
Cc1cc(=O)n2nc(N3CCC(C(=O)NCc4ccco4)CC3)sc2n1,-0.2,-11.1,-13.0,-2.3,-4.9
CCOC(=O)c1ccc(Nc2nnc(C(C)(C)C)c(=O)[nH]2)cc1,-0.1,53.1*,-9.7,0.1,-0.5
CC1(c2ccc3noc(-c4ccc(F)cc4)c3c2)OCCO1,0.8,-7.9,60.5*,-6.2,?
COc1cccc2cc(S(=O)(=O)c3ccc(F)c(C)c3)c(=O)oc12,-0.5,.,.,0.5,.
CN(C(=O)c1cccc(NC(=O)Cc2ccc(NC(=O)C3CCN(C(=O)c4ccccc4)CC3)cc2)c1)C1CCC1,.,.,6.5,.,3.9
Cc1cccc(CN2CCc3c([nH]c4ccccc34)C2)c1,0.9,56.2*,-10.6,-22.8,-6.4
Cc1cccc(-n2c(-c3ccco3)nc3nc4ccccc4nc32)c1,-1.0,69.6*,.,-3.1,.
COc1ccc(CC(=O)Nc2cccc(-c3nnc(-c4ccccc4)o3)c2)cc1OC,0.0,5.8,54.3*,18.3,13.5
COc1ccc(S(=O)(=O)Nc2c(O)ccc3ccccc23)cc1OC,.,.,106.9*,.,?
Fc1ccccc1N1CCN(c2ncnc3c2nc2n3CCCCC2)CC1,-0.8,.,.,6.2,.
CC(C)C(=O)NC1CC(=O)N(c2ccc3c(c2)OCCO3)C1 (stereo unspecified),21.6,.,.,-1.4,.
CC(C)(C)NCCOc1ccc2ccccc2c1,2.6,45.4*,-11.0,-20.9,-2.5
Nc1ccc(-c2nc3ncccc3o2)cc1,0.1,32.8*,-1.2,1.7,-3.2
Cc1ccc[n+](CC(=O)Nc2cccc([N+](=O)[O-])c2)c1,-0.8,31.6*,-14.1,-27.4,-8.8
c1ccc2nc(N3CCN(Cc4ccc5c(c4)OCO5)CC3)cnc2c1,-0.5,-17.7,-26.8,-15.1,-3.5
COc1ccc(CCNC(=O)CSc2nc3ccccc3o2)cc1,-1.4,39.2*,2.8,4.8,-2.8
CCn1cnc2c1c(=O)n(Cc1nnc3n1-c1ccccc1SC3)c(=O)n2Cc1ccccc1,1.5,5.1,-0.2,34.4*,-4.4
N#CC1=C(N)C(C#N)(C#N)[C@H](c2ccoc2)[C@H]2CN(Cc3ccccc3)CC=C12,31.1*,0.7,-17.1,3.5,1.0
CCCCN1CCCC1CNC(=O)c1cc(C#N)c2ccccc2c1OC (stereo unspecified),1.2,84.4*,.,-26.6,.
O=C(CSc1nc(O)c(C2CCCCC2)c(=O)[nH]1)N1CCOCC1,0.3,42.7*,-10.5,-11.5,-1.8
SMILES,D2 ag-1,D2 antag,D2 PAM-1,D2 PAM-2,D2 ag-2
Cc1ccc(-c2c(C(=O)N3CCOCC3)oc(=O)c3ccccc23)cc1,-1.0,-5.0,-1.2,-10.2,-0.3
Nc1ccc(-c2c3ccc(=O)cc-3oc3cc(O)ccc23)cc1C(=O)O,91.6*,-32.8,-13.6,-5.3,-10.0
CCNC(=S)N1CCN(CCN2C(=O)c3cccc4cccc(c34)C2=O)CC1,-0.1,43.5*,10.0,13.8,0.5
CCCCCC[N+](C)(C)CC/C=C1/c2ccccc2Sc2ccc(Cl)cc21,-2.3,75.3*,-9.0,-26.1,2.7
Nc1nnc(SCC(=O)NNC(=O)c2ccc(F)cc2)s1,-0.1,-39.3,-13.9,-6.9,-2.6
O=C(NCc1ccc(F)cc1)c1cc2ccccc2o1,-1.6,-8.7,-1.1,52.0*,1.2
O=C(N[C@@H](Cc1ccccc1)C(=O)OCc1ccccc1)c1ccco1,.,.,-1.0,.,3.0
Cc1ccn2c(=O)cc(CSc3nnc(NC(=O)c4ccccc4Cl)s3)nc2c1,.,.,.,-1.3,.
CC(C)c1ccc(NC(=O)CN2CCN(c3ccccn3)CC2)cc1,15.1,-0.5,-9.3,-10.8,14.0
CC(=O)c1c(-c2ccccc2)c2cc(Cl)ccc2[nH]c1=O,-0.8,74.9*,-46.2,1.9,-0.6
C=CC[C@H](CC(=O)NCCO)C(=O)NC[C@@H](OC(=O)[C@@H](CC=C)CC(=O)OC(C)(C)C)c1ccccc1,.,.,-10.7,.,1.7
CCNc1nc(NC(C)(C)C)nc(N(C#N)CC)n1,0.6,-26.5,-7.5,30.7*,-0.8
COc1ccccc1N1CCN(C2CCCN(Cc3cc(F)cc(F)c3)C2)CC1 (stereo unspecified),0.5,40.9*,-4.1,0.3,-4.0
Cc1cc(C(=O)Cn2cnc3ccc(Cl)cc3c2=O)c(C)n1C1CC1,.,.,-6.8,.,-3.3
CC1CCCN(CCCOc2ccc(Cl)cc2Br)C1 (stereo unspecified),0.1,-3.9,-39.8,-23.4,-2.8
O=C(CCSCCC(=O)NCc1ccccc1)NCc1ccccc1,0.6,11.3,10.1,0.2,-1.8
COc1ccc(N2CC(C(=O)N/N=C/c3ccccc3)CC2=O)cc1 (stereo unspecified),0.5,-6.0,-3.6,1.0,-2.0
Cc1ccccc1NS(=O)(=O)c1ccc(C2CNC(=O)C2)cc1 (stereo unspecified),1.2,65.6*,-3.5,.,0.0
C/C(=N\O)c1c(O)cc(-c2ccccc2)n(-c2ccccc2)c1=O,30.9*,-5.8,-1.0,-24.1,-7.9
Cc1cc(Br)ccc1OCCn1ccnc1,0.3,4.9,-10.3,-3.2,70.5*
CCc1ccc(S(=O)(=O)c2cn(Cc3ccccc3)c3cc(F)c(F)cc3c2=O)cc1,0.3,.,.,.,.
CCCN1CCN(C(=O)C2CCN(S(=O)(=O)c3ccc4c(c3)NC(=O)C(C)S4)CC2)CC1 (stereo unspecified),0.7,-6.1,3.9,5.2,-1.0
Cc1c(C(=O)N2CCN(S(=O)(=O)c3ccccc3)CC2)oc2ccccc12,0.0,34.4*,2.6,-7.6,-4.8
COc1ccc2ccccc2c1/C=N\NC(=O)c1ccc(C)s1,-0.1,40.2*,-36.6,-19.9,-3.0
COc1ccc(S(=O)(=O)N2CCC(NC(=O)OCc3c(Cl)cccc3Cl)CC2)cc1,1.3,34.6*,-6.9,4.5,-1.9
FC(F)(F)c1cccc(CN2CCC(c3cc(-c4cccs4)n[nH]3)CC2)c1,0.1,83.9*,-16.1,-33.0,3.0
COc1ccc(NC(=O)CN(C)C(=O)c2csc3c2CCCC3)cc1,0.3,13.5,-19.4,-5.8,-6.0

# Screening data as filed in PubChem BioAssay.
